Compound activity from PubChem.
The list is a sample of the results.
aSyn 5UTR act – Activators via SNCA 5'UTR binding, MLPCN | alpha-synuclein 5'UTR reporter, activators screen | activity score, % (tested at 7.5 µM), hits read low | 7.1% of 300,000 active; in the data active = activity score below about -60%
* marks the source's active call; other numbers are inactive results.

SMILES	aSyn 5UTR act
Cc1cc(C)c2c(N)c(C(=O)N/N=C/c3cccs3)sc2n1	-140*
CCn1cnc2cc(NCc3nc4ccccc4n3Cc3ccccc3)ccc21	-138*
Clc1cccc(Cl)c1/C=C/c1nc2ccccc2[nH]1	-149*
Cc1ccc(C)c(NC(=O)c2cc(-c3cc(C)c(C)cc3O)n[nH]2)c1	-233*
O=C(Nc1cccc(/C=C/c2nc3ccccc3c(=O)[nH]2)c1)c1ccccc1Cl	-132*
Cc1nc2nc(-c3cccs3)[nH]c2cc1Br	-149*
COC(=O)CSc1nc(-c2cccs2)ccc1C#N	-305*
CC(C)c1ccc(NC(=S)N2CCCC2)cc1	-86*
CCOc1ccc(/C=N/N(C)c2ccccc2)cc1OC	-250*
O=C(N/N=C/c1cccc(OC(=O)c2ccco2)c1)c1ccc(F)cc1	-104*
CN(C)c1oc(/C=C/c2ccccc2)nc1C#N	-262*
CCOC(=O)COc1ccccc1C1Nc2ccccc2C(=O)N1c1cccc(Cl)c1 (stereo not drawn)	-107*
CC(C)(C)C(=O)/C=C/c1ccc(Oc2ccccc2)cc1	-155*
O=C(Cc1ccc(Cl)cc1)Nc1ccc(Br)cc1	-67*
Cc1cc(NC(=O)COc2ccc(C)c(C)c2)no1	-62*
C[C@H](NC(N)=O)C(=O)Nc1ccc(OCc2ccccc2)cc1	-92*
COc1ccc(-c2cc(-c3c(O)c(OC)c4occc4c3OC)[nH]n2)cc1OC	-71*
CNC(=O)c1ccc(NC(=O)Nc2ccccc2)cc1	-71*
COc1ccc(/C=C/C(=O)NC2=NCCS2)cc1OC	-148*
Cc1ccc(S(=O)(=O)c2nc(S(=O)(=O)c3ccc(C)cc3)c(N3CCN(CCO)CC3)s2)cc1	-64*
O=C(O)C[C@H](O)C[C@H](O)/C=C/c1c(C2CC2)nc2ccccc2c1-c1ccc(F)cc1	104
CCS(=O)(=O)c1ccc(N=Nc2ccc(O)c3ncccc23)c(OC)c1	78
Cc1sc2nc3ccc(NCc4ccco4)nn3c(=O)c2c1C	-119*
CN1CCN(Cc2nc(N)nc(Nc3ccc4c(c3)OCCO4)n2)CC1	-91*
Cc1cccc(-n2ncc3c(N4CCC5(CC4)OCCO5)ncnc32)c1	-82*
SMILES	aSyn 5UTR act
CC1(C)Cc2c(sc(NC(=O)c3ccc(Br)o3)c2C#N)CO1	-91*
Cn1cccc1C(=O)C(=O)Nc1ccc(Cl)cc1	-119*
CC1CCN(C(=O)c2ccc3c(Cl)c4c(nc3c2)CCCC4)CC1	-71*
NC(=O)c1ccc(NC(=O)c2ccc3c(c2)OCO3)cc1	-139*
COc1cccc(Nc2nnc(SCC3CCCCO3)s2)c1 (stereo not drawn)	-76*
COc1cccc(/C=N/NC(=O)c2cccc(N3CCCC3=O)c2)c1	-105*
COc1ccnc(Oc2ccc3ccccc3c2)c1C#N	-74*
O=c1c(Cl)c(O)c2cccc3c4ccccc4n1c23	-64*
C=CCSc1nnc2c(n1)[nH]c1c(C)cccc12	-158*
COc1ccccc1CC(=O)c1ccc(OCc2ccccc2)cc1	-73*
Cc1cccc(N=C2NN=C(c3c(C)[nH]c4ccccc34)CS2)c1	-90*
O=C(O)CCC(=O)Nc1ccccc1C(=O)NCCc1ccccc1	-78*
Cc1ccc(C(=O)NNC(=O)CCCN2C(=O)/C(=C/c3ccccc3Cl)SC2=S)cc1	69
CSc1nc(-c2ccc(Cl)cc2)nn1S(=O)(=O)c1ccccc1	-74*
O=C(Nc1ccn(Cc2ccc(Cl)cc2)n1)c1ccccc1	-149*
C/C(=N/NC(=O)c1ccc2c(c1)OCO2)c1ccc(Br)s1	-89*
C/C(=N\Nc1cccc2cccnc12)c1ccccc1O	-204*
CSc1nc2ccc(NC(=O)c3ccco3)cc2s1	-134*
CCCCNC(=O)Nc1nc2ccc(CC)cc2s1	-124*
Cc1cc(=O)oc2cc(OCc3ccccc3)ccc12	-130*
Cc1cccc(/C(N)=N/OC(=O)c2ccc(Br)o2)c1	-210*
CCCNC(=O)c1c(O)c2c([nH]c1=O)CCCC2	-77*
O=C(NCC1CCCCC1)c1cc2ccccc2cc1O	-109*
O=C(Nc1nnc(-c2ccc(Cl)s2)o1)C1CCCCC1	-63*
Cc1ccc(-n2nnnc2Sc2ccc(S(=O)(=O)NCCN(C)C)cc2[N+](=O)[O-])cc1	-93*
SMILES	aSyn 5UTR act
Cc1ccc(Nc2nc(-c3ccc(O)c(O)c3)cs2)nc1	-216*
Cc1cc(C)nc(Nc2n[nH]c(-c3ccc(N)cc3)n2)n1	-140*
CCN(CC1CCCO1)C(=O)c1cc(COc2cc(C)c(Cl)c(C)c2)on1 (stereo not drawn)	-129*
Cc1cc(CN(C)C(=O)CCc2nnc(Cc3cccc(C(F)(F)F)c3)o2)on1	-79*
Cc1ccc(Sc2c(CO)c(-c3ccccc3)nn2C)cc1	-86*
COc1ccccc1NC(CC(=O)c1ccccc1)C(=O)OCC(=O)c1ccc(C)cc1 (stereo not drawn)	-190*
N#C/C(C(N)=O)=C1/CCc2ccccc2N1	-63*
COCc1nc2oc3ccc(F)cc3c(=O)c2cc1C(=O)OC	-108*
CSc1cccc(NC(=O)/C=C/c2ccco2)c1	-178*
COc1ccc(/C=C/C(=O)Nc2ccccc2C(=O)O)cc1	83
COc1cccc(Nc2ncnc3nc[nH]c23)c1	-83*
CCC(C)n1ncn(-c2ccc(N3CCN(c4ccc(O)cc4)CC3)cc2)c1=O (stereo not drawn)	73
CCCCC[n+]1ccn(C2=C([O-])c3ccccc3C(=O)/C2=N\S(=O)(=O)c2ccc(Cl)cc2)c1	48
Cc1c(C(=O)NC2CCOC2)oc2c(F)cccc12 (stereo not drawn)	-148*
CC1CCN(C(=O)c2cc3ccccc3c(=O)o2)CC1	-78*
COc1ccc2nc(N(CCN(C)C)C(=O)c3ccc4c(c3)OCCO4)sc2c1	-72*
Cc1cccc(-c2nc(C#N)c(NCC3CCCO3)o2)c1 (stereo not drawn)	-112*
COc1ccc(C2(C)NC(=O)N(CC(=O)Nc3ccc(-c4nc5ccc(C)cc5s4)cc3)C2=O)cc1 (stereo not drawn)	-191*
O=C(CNC(=O)c1cccs1)c1ccc(Br)cc1	-176*
CCOc1ccccc1CNC(=O)C1CCN(c2nnc(C)c3c(C)n(-c4ccc(C)cc4)nc23)CC1	78
Oc1ccc(/C=N/Nc2cccc3cccnc23)c(O)c1	-405*
O=C(Nc1ccc(C(=O)N2CCCCC2)cc1)Nc1cccc(Cl)c1	-82*
Cc1ccc(C(=O)CCC2CCCCC2=O)cc1 (stereo not drawn)	-151*
COc1ccc(OC)c(/C=N\Nc2nccs2)c1	-65*
C(=N\Nc1nc(-c2ccccc2)cs1)/c1cccnc1	-339*
SMILES	aSyn 5UTR act
Cc1occc1C(=O)OCC(=O)Nc1ccc(F)cc1	-62*
Cc1cc(NC(=O)c2cc(C(C)C)on2)no1	-140*
COc1cccc(C(=O)O/N=C(\N)c2ccc([N+](=O)[O-])cc2)c1OC	-208*
CC(/C=C1\NC(=S)NC1=O)=C\c1ccccc1	-62*
O=C(NCc1ccc(F)cc1)Nc1ccccc1	-108*
CCOc1ccc(-c2nnc(NC3=NCCCCC3)o2)cc1	-117*
COCC1CCCN(C(=O)c2cc(COc3ccc(C(C)=O)cc3)on2)C1 (stereo not drawn)	-149*
COc1ccc(Oc2nccc(-c3ccccc3)c2C#N)cc1	-185*
O=C(Nc1ccc(N2CCCC2)cc1)c1ccc(Cl)cc1Cl	-88*
O=C(COC(=O)c1c(F)cccc1Cl)NC1CCCC1	-78*
O=C(NCc1cccnc1)c1ccc([N+](=O)[O-])o1	-117*
O=C(N/N=C/c1c(O)ccc2ccccc12)c1cccc(C(F)(F)F)c1	111
O=C(CNC(=O)c1ccccc1F)c1ccccc1	-93*
Cc1c(OCC(F)(F)F)ccnc1CSc1nc2ccccc2[nH]1	-142*
Clc1cccc(N/N=C/c2ccc(N3CCOCC3)cc2)c1	-183*
Cc1ccc(-c2csc(/C(C#N)=C(\O)CCl)n2)cc1	-96*
